Assay results as given in PubChem BioAssay AID687014 (The Scripps Research Institute Molecular Screening Center, 2013).
“And” between values parts separate entries of the source, which are not always exact repeats. Identical values can stand only once. The whole screen tested about 370,000 compounds, of which about 6,800 (1.8%) were called active.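 The calls were made as follows: active = activation above a cutoff set at the mean of all screened compounds plus 3 SD (cut at about 10% in these data); inactive = the rest.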 The list comes from a sample in which actives are over-represented; it also holds similar structures and randomly drawn compounds.

system: Nuclear hormone receptor DAF-12 (Heterodera glycines), GAL4 fusion; assay: hgDAF-12 GAL4 fusion reporter activation – cell-based, luminescence, HEK293, UAS-luciferase, primary screen (AID 687014); details: HEK293 GAL4-hgDAF12 UAS-luciferase reporter, agonist luminescence; at 6.8 µM; active compounds read high; normalized to butyrate control;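 also: 0% = DMSO wells and 100% = sodium butyrate wells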

SMILES	activation
c1ccc(-c2ccc3c(c2)NC(C2Nc4cc(-c5ccccc5)ccc4O2)O3)cc1 (configuration not stated)	-0.29% (inactive)
CN1CCN(S(=O)(=O)c2ccc(NC(=O)c3ccco3)cc2)CC1	3.6% (inactive)
Cn1ncc(Br)c1C(=O)NC1CCCC1	2.19% (inactive)
Cc1cccc(NC(=O)Cc2ccc(Br)cc2)n1	3% (inactive)
CN1CCN(NC(=O)c2ccc(S(=O)(=O)N3CCCCCC3)cc2)CC1	-0.88% (inactive)
O=C(COC(=O)c1ccco1)Nc1ccc(Cl)cn1	0.37% (inactive)
O=C(NCCS(=O)(=O)c1ccc(Br)cc1)c1ccccc1Cl	2.39% (inactive)
C=C1C(C(C)C)N(C)C2=NC(c3ccccc3)CC(=O)N12 (configuration not stated)	-2.06% (inactive)
CC(C)c1cc(C(N)=O)c(NC(=O)c2cccc(COc3ccc(Br)cc3)c2)s1	16.6% (active)
CCC(C)[C@@H](C(=O)OC)N(CCc1cn(Cc2ccccc2)nn1)S(=O)(=O)c1ccccc1Br (some centres not stated)	-4.53% (inactive)
COc1cccc(CNC(=O)Cn2c(=O)oc3cc(S(=O)(=O)N4CCCCC4)ccc32)c1	-2.85% (inactive)
COC(=O)C[C@H]1CC[C@H]2[C@H](COc3ccc(NC(=O)C4CC4)cc3C(=O)N2C)O1	1.59% (inactive)
Cc1ccc(S(=O)(=O)N(C)c2ccc(OCC(=O)OCC(=O)N(CC#N)c3ccccc3)cc2)cc1	-0.04% (inactive)
CC(=O)c1sc(N/N=C\c2ccc(C)cc2)nc1C	11.2% (active)
Cc1ccc(NN=C2C(=O)OC(C)(C)OC2=O)c(C)c1	11.5% (active)
Cc1ccc(-c2cn3cc(C)ccc3n2)cc1	-15.8% (inactive)
Cc1[nH]nc2c1C(c1ccc(Br)cc1)NC2=O (configuration not stated)	0.07% (inactive)
CN(Cc1nc2ccc(F)cc2[nH]1)Cc1nc(CC2CC2)no1	-0.98% (inactive)
COC(=O)C1=C(C)N(Cc2ccccc2C(F)(F)F)C(=NCC2CC2)NC1c1cccc(Cl)c1 (configuration not stated)	4.82% (inactive)

SMILES	activation
COc1ccc(CN(CCN2CCOCC2)C(=O)c2ccc(C)cc2)cc1OC	2.69% (inactive)
COC(=O)c1ccc(N2CCOCC2)c(NC(=O)c2ccc3c(c2)OCCO3)c1	0.79% (inactive)
c1ccc2[nH]c(-c3nc4ccccc4[nH]3)nc2c1	11.8% (active)
Nc1nonc1-n1nnc(C(=O)N/N=C/c2ccc(Cl)cc2)c1-c1ccc2c(c1)OCO2	-0.85% (inactive)
COc1cccc(-c2nc3cc(C)ccc3o2)c1	17.6% (active)
CCOC(=O)N1CCN(C(=O)C[C@@H]2C(=O)N(CCc3ccc(Cl)cc3)C3=CCCC[C@]32C(=O)OCC)CC1	-0.14% (inactive)
CCOC(=O)[C@@]12CN(C(=O)OC(C)(C)C)CC=C1N(Cc1ccc(OC)cc1)C(=O)[C@H]2CC(=O)NCc1ccc(OC)c(OC)c1	-0.18% (inactive)
O=C(Nc1cccc(F)c1)NC1CCCCCCC1	10.7% (active)
CONc1nc2nonc2nc1NOC	-3.04% (inactive)
O=C(NCCCc1ccccc1)[C@H](Cc1ccccc1)NC1(C(=O)NCCc2c[nH]c3ccccc23)CCC1	-3.84% (inactive)
CN1CCN(c2ccc(NC(=O)c3ccc4c(c3)OCCO4)cc2Cl)CC1	28.8% (active)
COCCNC(=S)N(C)[C@H]1C[C@H]2c3[nH]c4ccccc4c3CCN2C[C@H]1[C@H](C)O	0.91% (inactive)
COc1ccc(Cn2ccc3ccc(-c4ccc5ccn(Cc6ccccc6C)c5c4)cc32)cc1	8.22% (inactive)
CCCCCN1CCCCC(NC(=O)C(C)CCC)C1=O (configuration not stated)	2.68% (inactive)
Cc1cc(C)nc(NC(=S)N2CCN(c3ccc(C(F)(F)F)cn3)CC2)c1	-6.42% (inactive)
O=S(=O)(c1ccc(SCc2ccccc2)nc1)N1CCCCCC1	3.56% (inactive)
O=C(NCCc1ccccc1)c1ccc(NC2=NC3CS(=O)(=O)CC3S2)cc1 (configuration not stated)	-1.54% (inactive)
COc1ccc(/C=C/C(=O)OCC(=O)Nc2cccc(Oc3ccccc3)c2)c(OC)c1	2.49% (inactive)
CCOC(=O)CC(NC(=O)C1c2ccccc2Oc2ccccc21)c1ccc(C)cc1 (configuration not stated)	-2.51% (inactive)

SMILES	activation
O=C(OCCN1CCOCC1)C1(c2ccccc2)CCCCC1	-2.44% (inactive)
Cc1cc(O)cc(O)c1C(=O)Cc1cnn(-c2ccccc2)c1	-1.43% (inactive)
COc1ccccc1-c1ccc([C@@H]2C[C@H]3[C@H](CON3C)CN2S(=O)(=O)c2cc(Cl)cc(Cl)c2)cc1	4.17% (inactive)
Cc1cccc(NC(=O)N(Cc2cc3cc(C)cc(C)c3[nH]c2=O)CC2COCCO2)c1 (configuration not stated)	11.3% (active)
O=C(O)Cc1csc(-c2cccc(Oc3ccccc3)c2)n1	2.98% (inactive) and 2.42% (inactive)
Cc1sc2ncnc(N3CCC(C(=O)Nc4nc5ccc(Cl)cc5s4)CC3)c2c1C	12.9% (active)
CCOC(=O)C1(Cc2ccccc2)CCN(Cc2cn(C(C)=O)c3ccccc23)CC1	1.22% (inactive)
C[C@]12CCC(=O)C=C1C=CC1C2CC[C@@]2(C)C1CC[C@@]21CCC(=O)O1 (some centres not stated)	-2.47% (inactive)
COC(=O)CCC(=O)N1CCCC(CO)(Cc2ccccc2)C1 (configuration not stated)	11.1% (active)
CC(C)(C)c1ccc(/C=C/C(=O)NCCCn2ccnc2)cc1	3.86% (inactive)
O=C(NN=Cc1ccco1)C(=O)Nc1ccc(Cl)c([N+](=O)[O-])c1	-2.99% (inactive)
Cc1ccccc1NC(=O)Cn1nnc(-c2ccccc2F)n1	-1.63% (inactive)
COc1ccc(NC(=O)c2c(C)oc3c2CCCC3)cc1	3.38% (inactive)
CN1C[C@]2(C=C3CCCCC3n3c(=O)n(-c4ccccc4)c(=O)n32)N=C1NC(=O)c1ccccc1 (some centres not stated)	2.4% (inactive)
NS(=O)(=O)c1cc(C(=O)NCCOc2ccccc2)c(Cl)cc1Cl	-5.7% (inactive)
Cc1nc2ccccc2n1C(=O)N1CCOCC1	1.42% (inactive)
Cc1ccc(NC(=O)C(=O)NCc2ccco2)c(C)c1	6.27% (inactive)
CCOC(=O)c1c(Cc2ccc(Cl)cc2)c[nH]c1C	12.8% (active)
O=C(CCCCCN1C(=O)C2C3C=CC(C3)C2C1=O)Nc1ccccc1 (configuration not stated)	8.92% (inactive)
